Laboratory results as given in PubChem BioAssay AID1159580 (chemical genetic matrix, 2015).
“And” between values parts separate entries of the source, which are not always exact repeats. Equal values may be shown once. Hit rate of the full screen: of about 5,500 compounds, about 2,000 (36%) were called active. Not shown: some 18% with an inconclusive outcome. Rule as the data show it: active = normalized growth mostly below about 0.91 (no sharp cut-off); inconclusive = no clear call, values can overlap the other calls; inactive = mostly above about 0.92. The list shows a part of the results.

Assay: chemical genetic growth profiling, strain panel (AID 1159580);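 also: tested at 20 µM; growth read once vehicle control cultures reached saturation at 30 °C; 1 = growth at the plate median or of vehicle wells; lower values mean less growth of the strain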
Details: S. cerevisiae deletion strains, growth OD

Measured: normalized growth

COCCc1ccc(OCC(O)CNC(C)C)cc1 (stereo unspecified)
inactive: locus YAL013W, strain DEP1, hits give low values 1.01 | locus YAL021C, strain ccr4, hits give low values 1 | locus YAL026C, strain drs2, hits give low values 1.01 | locus YAL030W, strain snc1, hits give low values 0.988 | locus YAL040C, strain CLN3, hits give low values 0.996 | locus YBL061C, strain skt5, hits give low values 0.989 | locus YBR009C, strain hhf1, hits give low values 0.998 | locus YBR021W, strain FUR4, hits give low values 1.01 | locus YBR023C, strain chs3, hits give low values 0.987 | locus YBR171W, strain sec66, hits give low values 0.986 | locus YBR229C, strain ROT2, hits give low values 1 | locus YBR231C, strain swc5, hits give low values 1.01 | locus YBR279W, strain paf1, hits give low values 1.01 | locus YCL011C, strain gbp2, hits give low values 0.96 | locus YCL016C, strain dcc1, hits give low values 0.966 | locus YCL029C, strain bik1, hits give low values 1.03 | locus YCL061C, strain MRC1 (second series), hits give low values 1 | locus YCL061C, strain MRC1, hits give low values 0.997 | locus YCL069W, strain vba3, hits give low values 0.992 | locus YCR088W, strain abp1, hits give low values 1 | locus YDL005C, strain med2, hits give low values 1 | locus YDL035C, strain GPR1, hits give low values 0.997 | locus YDL040C, strain nat1, hits give low values 1.01 | locus YDL074C, strain BRE1, hits give low values 1.02 | locus YDL101C, strain DUN1, hits give low values 1.02 | locus YDL134C, strain PPH21, hits give low values 1 | locus YDL185W, strain tfp1, hits give low values 1.01 | locus YDL192W, strain arf1, hits give low values 1 | locus YDR001C, strain nth1, hits give low values 0.979 | locus YDR069C, strain doa4, hits give low values 0.991 | locus YDR101C, strain arx1, hits give low values 1.01 | locus YDR137W, strain rgp1, hits give low values 0.942 | locus YDR150W, strain NUM1, hits give low values 1 and 0.986 | locus YDR159W, strain sac3, hits give low values 1.02 | locus YDR162C, strain NBP2, hits give low values 1 | locus YDR195W, strain ref2 0.998 | locus YDR297W, strain sur2, hits give low values 1.02 | locus YDR318W, strain mcm21, hits give low values 1.02 | locus YDR334W, strain swr1, hits give low values 0.942 | locus YDR335W, strain msn5, hits give low values 0.984 | locus YDR363W, strain ESC2, hits give low values 1.02 | locus YDR388W, hits give low values 1.02 | locus YDR392W, strain spt3, hits give low values 0.944 | locus YDR502C, strain sam2, hits give low values 0.997 | locus YEL003W, strain gim4, hits give low values 0.996 | locus YEL037C, strain rad23, hits give low values 0.989 | locus YEL061C, strain CIN8 (second series), hits give low values 0.975 | locus YEL061C, strain CIN8, hits give low values 1.01 | locus YER002W, strain NOP16, hits give low values 0.993 | locus YER015W, strain faa2, hits give low values 0.988 | locus YER016W, strain bim1, hits give low values 0.999 | locus YER110C, hits give low values 1.01 | locus YER111C, strain swi4, hits give low values 1 | locus YER155C, strain BEM2 (second series), hits give low values 1.02 | locus YER155C, strain BEM2, hits give low values 1 | locus YER167W, strain BCK2, hits give low values 0.981 | locus YFR010W, strain ubp6, hits give low values 0.978 | locus YGL078C, strain dbp3, hits give low values 1.01 | locus YGL086W, strain mad1, hits give low values 1 | locus YGL167C, strain pmr1, hits give low values 0.989 | locus YGL173C, strain kem1, hits give low values 1 | locus YGL227W, strain vid30, hits give low values 0.988 | locus YGL240W, strain doc1, hits give low values 1.03 | locus YGL248W, strain PDE1, hits give low values 1.01 | locus YGL253W, strain hxk2, hits give low values 0.983 | locus YGR078C, strain PAC10, hits give low values 1.02 | locus YGR135W, strain pre9, hits give low values 1.01 | locus YGR229C, strain SMI1, hits give low values 1.01 and 1.02 | locus YGR252W, strain gcn5, hits give low values 0.978 | locus YHR013C, strain ard1, hits give low values 0.956 | locus YHR027C, strain rpn1, hits give low values 0.971 | locus YHR030C, strain SLT2, hits give low values 1 and 1.06 | locus YHR079C, strain IRE1 (second series), hits give low values 1.02 | locus YHR079C, strain IRE1, hits give low values 1.07 | locus YHR094C, strain hxt1, hits give low values 1.01 | locus YHR129C, strain ARP1, hits give low values 1.01 | locus YHR142W, strain chs7, hits give low values 0.943 | locus YHR200W, strain rpn10, hits give low values 1.02 | locus YIL066C, strain RNR3, hits give low values 1.01 | locus YIL073C, strain SPO22, hits give low values 1.04 | locus YIL125W, strain kgd1, hits give low values 1.01 | locus YIR030C, strain dcg1, hits give low values 1.02 | locus YJL092W, strain hpr5, hits give low values 0.988 | locus YJL095W, strain BCK1 (second series), hits give low values 0.994 | locus YJL095W, strain BCK1, hits give low values 1.03 and 1.04 | locus YJL115W, strain asf1, hits give low values 0.964 | locus YJL129C, strain trk1, hits give low values 1 | locus YJL134W, strain LCB3, hits give low values 1 | locus YJL154C, strain vps35, hits give low values 0.973 | locus YJL164C, strain tpk1, hits give low values 1.01 | locus YJL166W, strain qcr8, hits give low values 0.981 | locus YJL168C, strain set2, hits give low values 1.03 | locus YJL187C, strain SWE1 (second series), hits give low values 1.03 | locus YJL187C, strain SWE1, hits give low values 1.04 | locus YJR043C, strain POL32, hits give low values 1.01 | locus YJR066W, strain TOR1, hits give low values 1.01
